Test results from PubChem BioAssay (NCI).
Compounds without any hit were thinned out: in the full panel of roughly 83,000, 20% have a hit.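 The test compound was applied at a single concentration to cells in 96-well plates for 48 hours, and percent growth was recorded.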 Activity calls are given as the source filed them. The calls were made as follows: active = growth percent below 10; inactive = the rest.

Assays:
Experiment in all cases: NCI-60 one-dose screen, 48 h (100 = growth as untreated, 0 = no growth, -100 = all killed)
Settings in all cases: 10 µM unless noted
[1] = tested on: RPMI-8226 leukemia
[2] = tested on: OVCAR-8 ovarian
[3] = tested on: OVCAR-5 ovarian
[4] = tested on: OVCAR-4 ovarian
[5] = tested on: SK-OV-3 ovarian
[6] = tested on: IGROV1 ovarian
[7] = tested on: OVCAR-3 ovarian
[8] = tested on: HS 578T breast
[9] = tested on: NCI/ADR-RES ovarian

Row | SMILES | growth [1] | growth [2] | growth [3] | growth [4] | growth [5] | growth [6] | growth [7] | growth [8] | growth [9]
1 | O=C(O)c1cn(C2CC2)c2cc(N3CCN(C(=O)CSc4nc(NS(=O)(=O)c5ccccc5)cc(=O)[nH]4)CC3)c(F)cc2c1=O | 82.1% (inactive) | 98.5% (inactive) | 112% (inactive) | 104% (inactive) | 117% (inactive) | 98.3% (inactive) | 83.9% (inactive) | 89.1% (inactive) | 101% (inactive)
2 | CC(=O)O[C@@H]1[C@@H](OC(C)=O)[C@H](OC(C)=O)CO[C@H]1Nc1cccc2ccccc12 | 87.9% (inactive) | 102% (inactive) | 100% (inactive) | 103% (inactive) | 105% (inactive) | 97.9% (inactive) | 95.7% (inactive) | 96.3% (inactive) | 95.9% (inactive)
3 | CN(C)C(=O)Nc1nc2cc(Cl)c(Cl)cc2[nH]1 | -15.7% (active) | 13.6% (inactive) | 40.3% (inactive) | 33.9% (inactive) | 20.1% (inactive) |  | -49.9% (active) | 50.8% (inactive) | 
4 | COc1ccc(C2CC(c3cc(Cl)c(C)cc3OC)=NN2c2ccc(S(N)(=O)=O)cc2)cc1OC (stereo not given) | 91% (inactive) | 73.8% (inactive) | 70.6% (inactive) | 87.8% (inactive) | 116% (inactive) | 79.1% (inactive) | 103% (inactive) | 101% (inactive) | 77.2% (inactive)
5 | CCC1CN2C(=N1)c1ccccc1-c1cc(Cl)ccc12 (stereo not given) | -9.43% (active) | -5.17% (active) | 35.6% (inactive) | 26.6% (inactive) | 29.6% (inactive) |  | 20.4% (inactive) | 89.1% (inactive) | 
6 | CC1(C)Cc2c(Br)c(Br)c(Br)c(OCC(O)CN3CCN(c4ccccn4)CC3)c2O1 (stereo not given) | 52.1% (inactive) | 88.6% (inactive) | 102% (inactive) | 112% (inactive) | 102% (inactive) | -11.7% (active) |  | 89.2% (inactive) | 75.3% (inactive)
7 | CCc1ccc(C2=C/C(=C/c3ccc(Cl)cc3)C(=O)N2CCc2ccc(S(N)(=O)=O)cc2)cc1 | 18.9% (inactive) | 21.5% (inactive) | 47.2% (inactive) | 32.1% (inactive) | 46% (inactive) | 27.7% (inactive) | 23.6% (inactive) | 62.6% (inactive) | 51.8% (inactive)
8 | O=C(CNc1cccnc1)Nc1ccc(C(=O)/C=C/c2ccc(Cl)cc2)cc1 | 21.7% (inactive) | 98.1% (inactive) | 92.7% (inactive) | 87.1% (inactive) | 111% (inactive) | 95.1% (inactive) | 89.8% (inactive) | 82.1% (inactive) | 98% (inactive)
9 | COc1ccc2c(c1)nnn1c3ncccc3c(N=O)c21 | -56.2% (active) | -30.3% (active) | -0.558% (active) | 9.93% (active) | 9.38% (active) |  | -91.3% (active) | -29.7% (active) | 
10 | O=C(NCCNc1nccc(-c2c(-c3cccc(O)c3)nc3sccn23)n1)Nc1cccc(C(F)(F)F)c1 | -4.81% (active) | 41.2% (inactive) | 117% (inactive) | 110% (inactive) | 85% (inactive) | 65.6% (inactive) | 76.7% (inactive) |  | 108% (inactive)
11 | CC(=S)Nc1ccccc1 | 99.7% (inactive) | 94.5% (inactive) | 99.8% (inactive) | 95.4% (inactive) | 87.6% (inactive) | 89.8% (inactive) | 101% (inactive) | 98.7% (inactive) | 100% (inactive)
12 | CCCCCC/C=N/Nc1ccc([N+](=O)[O-])cn1 | 105% (inactive) | 110% (inactive) | 100% (inactive) | 118% (inactive) | 81.1% (inactive) | 105% (inactive) | 103% (inactive) | 108% (inactive) | 102% (inactive)
13 | O=S(=O)(CCN1CCOCC1)Nc1cc(-c2ccc3ncnc(Nc4ccc(F)c(Cl)c4)c3c2)cnc1Cl | 9.83% (active) | 16.1% (inactive) | 12.1% (inactive) | 11.5% (inactive) | -25.4% (active) | -24.1% (active) | -8.19% (active) | -18.3% (active) | 48.6% (inactive)
14 | COc1cc(/C=C/C(=O)c2c(C)[n+]([O-])c3ccccc3[n+]2[O-])ccc1O | 104% (inactive) | 89.4% (inactive) | 110% (inactive) | 155% (inactive) | 97.8% (inactive) | 61.4% (inactive) |  | 99.4% (inactive) | 104% (inactive)
15 | CCn1c(SCC(=O)c2ccc(Br)cc2)nnc1-c1cc2c([nH]c3ccccc32)c(-c2cccc(O)c2)n1 | 69.4% (inactive) | 77.5% (inactive) | 95.1% (inactive) | 71.4% (inactive) | 86.7% (inactive) | 88.5% (inactive) | 80.4% (inactive) | 73.7% (inactive) | 81.1% (inactive)
16 | Nc1nccc2c1ccn2-c1ccc(NC(=O)c2ccc(N3CCOCC3)c(C(F)(F)F)c2)cc1 | -29.9% (active) | 28% (inactive) | 14.2% (inactive) | 77.4% (inactive) | 48.4% (inactive) | 35.8% (inactive) | 46% (inactive) |  | 49.3% (inactive)
17 | CCc1c2cc(Cl)ccc2n2cc(Cc3ccccc3)[nH]c(=O)c12 | 110% (inactive) | 99.1% (inactive) | 93.9% (inactive) | 102% (inactive) | 103% (inactive) | 90.5% (inactive) | 99.2% (inactive) | 87.4% (inactive) | 100% (inactive)
18 | Nc1nc(Cl)cc(NCCCCNc2cc(Cl)nc(N)n2)n1 | 96.4% (inactive) | 99.5% (inactive) | 94.9% (inactive) | 104% (inactive) | 113% (inactive) | -19.9% (active) |  | 126% (inactive) | 107% (inactive)
19 | C=CCn1c(SCC(=O)Nc2ccc(C(=O)/C=C/c3cc(OC)c(OC)c(OC)c3)cc2)nnc1-c1ccc(OC)cc1 | -33.1% (active) | 7.47% (active) | 9.19% (active) | 19.3% (inactive) | 16.6% (inactive) | -3.21% (active) | -45.9% (active) | 32.5% (inactive) | 20.1% (inactive)
